# CHX counter – counter-screen for Shiga toxin inhibitors: cycloheximide protein synthesis inhibition | cell reporter, cycloheximide protein synthesis inhibition counterscreen | max response, % | actives 12% (n = 300,000); in the data active = max response mostly above about 13%, no sharp cut-off; inactive = mostly below about 14%; also: read at 38.3 µM for the half of the compounds with a filed dose; 0% is about no effect
# NS1 inh – blocks influenza NS1 protein function; Potency, µM (top dose mostly 46.1 µM), for the others: top-dose activity, positive = more growth; actives 0.4% (n = 270,000); AID 2326; calls by dose curve; also: potency is read from the fitted curve at half-maximal effect; actives are rising curves; nearly all actives have a fitted effect of over 50% in size
#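 Compounds were scored for reversing the slow growth caused by influenza A NS1 in S. cerevisiae, measured by optical density at 600 nm. Assay medium contained 2% galactose at pH 6.0; NS1-free yeast of the same strain were the positive control.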
# AmpC no deterg – AmpC beta-lactamase inhibition without detergent | actives 0.52% (n = 330,000) | AmpC nitrocefin hydrolysis, absorbance 480 nm, 0.0001% Triton | P00811 | Potency, µM (titrated, usually from 57.1 µM), inactives show at the highest dose activity change, negative = inhibition, hits mostly inhibitors;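 also: potency is read from the fitted curve at half-maximal effect; plate controls were no compound for no effect and no enzyme for full effect; nearly all actives have a fitted effect of over 20% in size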
# Target sequence (P00811 whole entry, looked up): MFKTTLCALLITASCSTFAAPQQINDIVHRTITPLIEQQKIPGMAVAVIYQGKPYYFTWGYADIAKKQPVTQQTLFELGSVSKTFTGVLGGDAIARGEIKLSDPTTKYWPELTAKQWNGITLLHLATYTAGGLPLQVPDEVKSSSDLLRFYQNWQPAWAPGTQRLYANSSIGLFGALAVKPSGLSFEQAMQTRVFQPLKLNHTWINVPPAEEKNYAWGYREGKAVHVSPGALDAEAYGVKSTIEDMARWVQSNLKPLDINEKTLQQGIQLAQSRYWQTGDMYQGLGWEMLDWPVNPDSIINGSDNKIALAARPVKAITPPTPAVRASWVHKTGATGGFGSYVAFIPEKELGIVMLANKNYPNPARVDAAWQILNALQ
#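 AmpC (5.3 nM in the dispensed reagent) in 20 mM phosphate pH 7.0 with 0.01% (detergent screen) or 0.0001% Triton X-100 was preincubated with compounds for 15 min at room temperature. Nitrocefin was then added from an 800 uM solution, and hydrolysis was followed at 480 nm.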
# AmpC inh detg – blocks E. coli AmpC beta-lactamase in detergent assay; Potency, µM (doses to about 114 µM), inactives show top-dose activity change, negative = inhibition, usual class: inhibitors; AID 485294; P00811; actives 0.041% (n = 370,000); AmpC hydrolysis of nitrocefin, absorbance 480 nm, 0.01% Triton;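 also: potency is read from the fitted curve at half-maximal effect; 0% = no-compound wells and -100% = no-enzyme wells; nearly all actives have a fitted effect of over 25% in size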
#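 20 mM phosphate pH 7.0 + 0.01% (detergent screen) or 0.0001% Triton X-100; 5.3 nM AmpC reagent; cpd preinc 15 min RT; nitrocefin (800 uM stock) to start; A480 q20 s × 4 min; Activity was normalised to no-enzyme and no-compound control wells.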
# Shiga toxin inh – inhibitors of Shiga toxin in Vero cells; Vero cells, Shiga toxin protein synthesis inhibition reporter; AID 2315; actives 9.2% (n = 290,000); inhibition, % at 38.7 µM; in the data active = inhibition mostly above about 28%, no sharp cut-off; inactive = mostly below about 43%; also: 0% is about no effect
# Active calls of the source: *; ? = inconclusive; . = no result shown; [ ] = remark or other dose. This is one part of a sample in which hits are shown more often than they occur. Unless noted, calls follow the shape of the dose curve; as a rule, active = well fitted curve in the direction sought with a large enough effect; inconclusive = small, poorly fitted or top-dose-only effect, or another doubt; inactive = no such curve, though single readings can be large; an effect the other way counts as inactive or inconclusive.
SMILES,CHX counter,NS1 inh,AmpC no deterg,AmpC inh detg,Shiga toxin inh
Clc1ccc(-n2ncc3c(N4CCCC4)ncnc32)cc1,77*,-8%,-4%,-15%,120*
COc1ccc(-c2nnc(SCC(=O)N3CCOCC3)o2)cc1,17,-5%,-13%,?,122*
COC(=O)C(CCSC)NC(=O)c1cc2c(n(-c3ccc(C)cc3)c1=O)CC(C)(C)CC2=O (stereo not drawn),.,.,.,-2%,.
CN1COc2ccc3ccccc3c2C1,18*,.,-14%,3%,4
N#Cc1ccccc1NC(=O)c1ccc2c(c1)OCCO2,31*,3%,-26%,-5%,99*
CC(C)C(=O)OCc1cc(=O)n2nc(C3CCCCC3)sc2n1,.,.,.,12%,.
O=C(CCBr)Nc1cccc2cccnc12,4,.,.,.,4
CCOC(=O)c1sc(NC(=O)c2ccc(S(=O)(=O)N(C)C)cc2)cc1C,-1,-1%,-34%,-10%,-11
Cc1ncccc1C(=O)N1CCCC(CNC(=O)C2(c3ccc(Cl)cc3)CC2)C1 (stereo not drawn),-2,1%,2%,-2%,17
O=C(CCCc1cccs1)Nc1nc2c(s1)CCCC2,57*,-36%,-32%,-10%,30*
O=C(NC(=S)NCCc1ccccc1)C1CCCCC1,34*,7%,-23%,?,55*
O=C(/C=C/Nc1nccs1)C(F)(F)Cl,35*,5%,-38%,0%,102*
Clc1ccccc1-c1nnc(-c2cccnc2)o1,25*,-11%,-11%,0%,58
Nc1cnc(-c2ccccc2)nc1Cl,16,4%,-25%,-11%,13*
O=C(c1cc(C2CC2)on1)N1CCCC(N2CCN(c3ccc(F)cc3)CC2)C1 (stereo not drawn),11,9%,70%,-1%,4
CC(=O)Oc1ccc(-c2csc(Nc3cccnc3)n2)cc1,1,2%,-20%,?,-6
COc1ccc(NC(=O)c2nnn(-c3ccc(C(C)C)cc3)c2C)c(OC)c1,.,.,.,27%,.
COc1ccc(/C=N\n2nnc3ccccc32)cc1,28*,-6%,-33%,-7%,-41
CC1(C)C(=O)NC2=C1C(=O)C(=O)c1ccccc12,-17,.,.,.,-17
Cc1cccnc1N(C(=O)Nc1cccc(Cl)c1)C1=NCC(C)(C)S1,-1,-37%,-22%,?,12
O=C(/C=C/c1c[nH]c2ccccc12)c1cccc2ccccc12,28*,-6%,-29%,0%,37*
Cc1ccc(C(=O)Nc2cccc(C(=O)NCc3ccco3)c2)cc1,19*,-19%,-46%,-14%,35*
COc1cc([N+](=O)[O-])ccc1NC(=S)NNC(=O)CCC(=O)Nc1ccccc1Cl,33*,-15%,-1%,9%,28*
O=C(NC1CC2CCC1C2)c1ccc(CN2CCOCC2)cc1 (stereo not drawn),34*,1%,12%,?,117*
Cc1ccc(S(=O)(=O)/C(=C/Cl)NC(=O)c2ccccc2)cc1,15*,6%,-18%,?,13
SMILES,CHX counter,NS1 inh,AmpC no deterg,AmpC inh detg,Shiga toxin inh
CS(=O)(=O)n1nc(OC(=O)c2cccc3ccccc23)cc1N,63*,5%,-27%,?,72*
Cc1ccc(COc2ccc3oc(-c4ccccc4)c(C(=O)O)c3c2)cc1,0,.,.,19%,14
COc1ccccc1-n1cnnc1SCC(=O)c1cc(C)n(Cc2cccs2)c1C,39*,-23%,53%,-6%,38*
Cc1cc(NC(=O)c2cccs2)ncc1NC(=O)C(C)(C)C,32*,-10%,-4%,?,.
O=C(c1cc(COc2cccc3cnccc23)on1)N1CCC(c2ccccc2Cl)C1 (stereo not drawn),-3,-2%,11%,?,20
Cc1ccc2cc(CCNC(=O)c3ccco3)c(=O)[nH]c2c1,31*,-7%,-20%,?,63*
Cc1c(C)n(CCc2ccccc2)c2ncnc(NN)c12,16*,0%,-6%,-6%,25
CC1CCC(NC(=O)CCN2C(=O)C3CC=CCC3C2=O)CC1 (stereo not drawn),.,.,-1%,.,.
Cc1ccc(NC(=O)CN(C)C(=O)CCOc2cccc(C)c2)cc1,-2,-9%,2%,-5%,-3
CCOC(=O)Cc1c(C)nc2cc(-c3ccc(C)cc3)[nH]n2c1=O,15*,-1%,-32%,1%,38
COc1ccc(-c2cc3c(=O)n(CC(=O)NCCCc4ccccc4)ncn3n2)cc1,16*,3%,-30%,?,26*
COc1ccc(OCc2cc(C(=O)N(C)Cc3cc(C)no3)no2)c(Cl)c1,72*,-6%,45%,5%,99*
CCOC(=O)c1sc2nc(C)cc(C)c2c1NC(=O)c1ccco1,-2,-15%,-30%,-4%,5
O/N=C/c1c[nH]c2ccccc12,-1,-5%,-2%,-13%,-3
COc1c(/C=N/NC(=O)c2ccccc2O)c(CCN(C)C(C)=O)cc2c1OCO2,16*,7%,-37%,-2%,57*
O=C(NCc1ccccc1)C1(C(F)(F)F)C/C(=C\CCO)CCCO1 (stereo not drawn),4,.,.,.,3
CC(=NCc1ccco1)c1c(C)[nH]n(-c2nc3ccccc3s2)c1=O,48*,5%,-14%,-15%,56*
CCc1cc(=O)n2c([nH]c3ccccc32)c1C#N,44*,?,-12%,-3%,42*
CCN1C(=O)[C@H]2[C@@H](c3ccc(-c4ccc(F)cc4)cc3)N3CCCC[C@@]3(C(=O)OC)[C@H]2C1=O,.,.,128%,0%,.
CCOc1ccc(NC(=O)n2ncc3c(C)cccc32)cc1,30*,1%,-22%,3%,48*
CCOC(=O)c1ccc(NC(=O)CN(C)S(=O)(=O)c2ccc(Br)s2)cc1,16*,-2%,-18%,?,23
COc1cccc(NC(=O)CN2CCCCCC2)c1,23*,-9%,-11%,-14%,.
COc1cc(/C=C/c2nc(C#N)c(NCCc3ccccc3)o2)cc(OC)c1OC,.,.,.,17%,.
CCOc1ccc(NC(=O)NCCn2nnc3cc(S(=O)(=O)N(C)C)ccc32)cc1,.,.,.,7%,.
COc1cc(NC(=O)CN2CC(c3ccccc3)CC2=O)cc(OC)c1 (stereo not drawn),-2,-26%,0%,3%,8
SMILES,CHX counter,NS1 inh,AmpC no deterg,AmpC inh detg,Shiga toxin inh
CCc1ccc(S(=O)(=O)c2nnn3c2nc(Nc2cc(OC)ccc2OC)c2sccc23)cc1,.,.,.,-14%,.
COC(=O)c1cc(-c2c[nH]c3ccccc23)n[nH]1,10*,-51%,-40%,-12%,16
COC(=O)[C@]1(Cc2ccccc2)N[C@H](CN(C)C(=O)Nc2ccc(Cl)cc2)[C@@H]2C(=O)N(Cc3ccccc3)C(=O)[C@@H]21,.,.,-35%,.,.
CCCCSc1cc(C)nc(N)n1,31*,-6%,0%,0%,54*
Clc1cccc(-c2ccc(CNCCSc3nnnn3-c3ccccc3)o2)c1,.,.,.,11%,.
COc1ccccc1C(=O)NNC(=O)c1cccc(O)c1,23*,?,-16%,-12%,21
Oc1cc2c(cc1CN1CCc3ccccc3C1)OCO2,2,4%,-25%,2%,-8
CCC(=O)N1CCc2cc(S(=O)(=O)NC(CC(C)C)C(=O)Nc3ccc(CC)cc3)ccc21 (stereo not drawn),.,.,.,2%,.
O=C(Nc1cc2c(cc1C(=O)c1ccccc1Br)OCCO2)c1cccc(Cl)c1,.,.,.,1%,.
